Screen size: about 2,300 compounds; about 2,100 (91%) were called active.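 The calls were made as follows: active = compounds raising the signal whose fitted half-maximal concentration is at or below their top tested dose (cut at about 25 µM in these data); inconclusive = flat fit at 30 to 70% activity, or a poor fit; inactive = the rest.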 The set was probably picked from earlier hits. Only a sample is shown. Entries with a potency or affinity are not part of this list.
experiment: cytokine-free beta-cell viability effect – INS-1E rat cells, ATP luminescence, cherry pick, counter-screen for beta-cell apoptosis protection project, dose response (AID 463229); conditions: INS-1E rat beta cells, no cytokines, CellTiter-Glo ATP, 48 h; series mostly up to 26 µM

Row | SMILES | outcome
1 | COc1ccc(C2=Nn3c(nnc3-c3ccccc3Cl)SC2)cc1OC1CCCC1 | inactive
2 | CCn1c(SCC(=O)Nc2ccc(OC)cc2)nc2nc3c(cc2c1=O)CCCC3 | inactive
3 | Cc1cccnc1CCNCc1c(C(=O)N2C[C@@H](C)O[C@@H](C)C2)nc2ccc(Cl)cn12 | inactive
4 | Cc1ccccc1Oc1nc(-c2ccccn2)nc2ccccc12 | inactive
5 | COc1cc2c(cc1OC)C(NC(=O)C(F)(F)F)CNC2=O (stereo not given) | inactive
6 | Cc1cccc(C2(c3cccc(C)c3)OC(=O)c3ccccc32)c1 | inactive
7 | O=C(CN1C(=O)c2ccccc2S1(=O)=O)c1ccc(F)cc1 | inactive
8 | O=c1c2c3c(sc2n(CCN2CCCCC2)c(=O)n1Cc1ccco1)CCCCC3 | inactive
9 | CCCCn1cnc2c(c(-c3ccccc3)c(-c3ccccc3)n2Cc2ccco2)c1=N | inactive
10 | Cc1cc(C(=O)c2ccc3ccccc3c2)c(C)o1 | inactive
11 | C=CCc1c(C)nc(C)nc1N/N=C/c1ccc(N(C)C)cc1 | inactive
12 | Cc1cc(N2CCOCC2)nc(N)n1 | inactive
13 | COc1ccccc1NCC(=O)N1CCN(S(=O)(=O)c2ccccc2)CC1 | inactive
14 | Cc1ccc(NC(=O)C(C)Sc2nnc(C)n2C2CC2)cc1S(=O)(=O)N1CCOCC1 (stereo not given) | inactive
15 | CNc1nc(N)c([N+](=O)[O-])c(Nc2cccc(F)c2)n1 | inactive
16 | Cc1cccc(CNc2ccc(S(=O)(=O)N3CCCCC3)cc2)c1 | inactive
17 | O=C(N/N=C/c1cccnc1)c1ccccc1NS(=O)(=O)c1cccs1 | inactive
18 | O=C(c1cccc(Cl)c1)c1nn(-c2ccccc2)c(=O)cc1C(F)(F)F | inactive
19 | O=[N+]([O-])/C=C/c1cn(Cc2ccc(F)cc2)c2ccccc12 | inactive
20 | Cc1csc2nc(NC(=O)c3ccccc3)sc(=O)c12 | inactive
21 | CCOc1ccc(N(C)S(=O)(=O)c2ccc(C)c(C(=O)OCC(=O)c3c[nH]c4ccccc34)c2)cc1 | inactive
22 | OC(CNC1CCCCC1)COCCOc1ccc(Br)cc1 (stereo not given) | inactive
23 | Cc1cc(C)c(OCC(O)CNC(C)(C)C)c(C)c1 (stereo not given) | inactive
24 | CC(C)(C)OC(=O)N1CCC(CNC(=O)c2cccs2)CC1 | inactive
25 | COc1ccc(-c2ccnc(SCC(=O)N3CCN(c4ccccc4)CC3)n2)cc1 | inactive
26 | O=C(NCc1nc2ccccc2[nH]1)C1=C[C@@H](C2CCCCC2)C[C@@H](OCc2ccc(CO)cc2)O1 | inactive
27 | CCCOC(=O)/C(C(N)=NCc1ccccc1)=C(\O)OCCC | inactive
28 | CCOC(=O)C1=C(CCc2ccccc2)NC(=O)NC1c1ccc2ccccc2c1 (stereo not given) | inactive
29 | c1cc(-c2noc(CC3CCCCC3)n2)ccn1 | inactive
30 | COc1ccccc1/C=N/OCc1cc(C(C)=O)ccc1OC | inactive

Source: PubChem BioAssay AID463229 (Broad Institute, 2010)
